According to PubChem BioAssay (NCI):
Compounds without any hit were thinned out: in the full panel of roughly 83,000, 20% have a hit.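 Single-concentration screen, 48 h exposure, 96-well plates. Endpoint: percent growth. Below 10 = active.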 A number with no mark means an inactive call. Active and inactive are the calls of the source.

Tests used:
Assay in all cases: NCI-60 one-dose screen, 48 h (100 = growth as untreated, 0 = no growth, -100 = all killed)
SR leukemia = settings: 10 µM unless noted
RPMI-8226 leukemia = settings: 10 µM unless noted
OVCAR-8 ovarian = settings: 10 µM unless noted
OVCAR-5 ovarian = settings: 10 µM unless noted
OVCAR-4 ovarian = settings: 10 µM unless noted
SK-OV-3 ovarian = settings: 10 µM unless noted
IGROV1 ovarian = settings: 10 µM unless noted
OVCAR-3 ovarian = settings: 10 µM unless noted
HS 578T breast = settings: 10 µM
NCI/ADR-RES ovarian = settings: 10 µM unless noted
T-47D breast = settings: 10 µM unless noted
BT-549 breast = settings: 10 µM unless noted
MDA-MB-435 melanoma = settings: 10 µM unless noted
SW-620 colon = settings: 10 µM unless noted
MCF7 breast = settings: 10 µM unless noted
HCT-116 colon = settings: 10 µM unless noted
HCC-2998 colon = settings: 10 µM
KM12 colon = settings: 10 µM unless noted

SMILES | growth (SR leukemia) | growth (RPMI-8226 leukemia) | growth (OVCAR-8 ovarian) | growth (OVCAR-5 ovarian) | growth (OVCAR-4 ovarian) | growth (SK-OV-3 ovarian) | growth (IGROV1 ovarian) | growth (OVCAR-3 ovarian) | growth (HS 578T breast) | growth (NCI/ADR-RES ovarian) | growth (T-47D breast) | growth (BT-549 breast) | growth (MDA-MB-435 melanoma) | growth (SW-620 colon) | growth (MCF7 breast) | growth (HCT-116 colon) | growth (HCC-2998 colon) | growth (KM12 colon)
Clc1ccc(C(Cn2ccnc2)OCc2ccsc2Cl)c(Cl)c1 (stereo unspecified) | 17.3% | 37.6% | 57.2% | 68.9% | 52.7% | 70.7% | 40.9% | 55.7% | 30.8% | 23.1% | 43.5% | 40% | -0.595% (active) | 45.1% | 43.7% | 26.3% | 53.8% | 24.6%
CN(C)CCn1c(=O)c2c3cc4c(cc3n(CCN(C)C)c2c2ccc(Cl)cc21)OCO4 | -13.5% (active) | 44.7% | 31.7% | 81.4% | 61.3% | 41.3% | 38.4% | 83.5% | 84.7% | 31.4% | 57.2% | 63.6% | 70.7% | -14.7% (active) | 21.3% | -79.4% (active) | 81.7% | 45.1%
CCOc1cccc(/C=N/NC(=O)c2ccccc2Nc2ccnc(C(F)(F)F)c2)c1O | -20.1% (active) | -19.7% (active) | 20.7% | 13% | 25% | 8.43% (active) | -13.8% (active) | 31.5% | 39.2% | -0.31% (active) | 16.5% | 26.4% | 29.8% | 32.3% | 2.99% (active) | 14.7% | 48.6% | 33.2%
CC1(O)CCC(Nc2cc(-c3ccc(C(F)(F)F)cc3)c(C#N)c3nc4ccccc4n23)CC1 (stereo unspecified) | 79.4% | 56.8% | 78.3% | 99% | 55.2% | 68.6% | 79.3% | 81.4% | 74.4% | 61.8% | 53% | 38.2% | 64.7% | 90.5% | 43.9% | 53.6% | 86.5% | 68.7%
CN1CCN(CCCOc2cccc3nc(Nc4ccc(Cl)c(C(F)(F)F)c4)ccc23)CC1 | -33.3% (active) | 10.6% | 13.9% | 17.9% | 42.1% | 52.5% | 55.4% | -4.07% (active) | 32.6% | -0.603% (active) | 16.4% | 59.1% | -21.4% (active) | -54.8% (active) | -67.3% (active) | -82.7% (active) | -90.8% (active) | -78% (active)
Cc1ccc(NC(=O)NC(=O)CSc2nc3ccccc3nc2C)cc1 | 45.8% | 57.1% | 72.4% | 100% | 23.3% | 56.2% | 72.2% | 97.4% | 97.6% | 40.6% | 40.9% | 59.9% | 74.1% | 78.3% | 52.4% | 17.1% | 72.1% | 76.5%
CCCCCCCC(=O)SCC/C=C/[C@@H]1CC(=O)NCc2nc(co2)C2=N[C@@](C)(CS2)C(=O)N[C@@H](C(C)C)C(=O)O1 | 10.7% | 3.09% (active) | 0.95% (active) | -5.93% (active) | 12.2% | -12.7% (active) | -23.2% (active) | -45.6% (active) | 4.63% (active) | 5.57% (active) | -5.12% (active) | 13.2% | -31.8% (active) | -29.2% (active) | 14.9% | -63.2% (active) | -68.8% (active) | 1.36% (active)
CN1CCN(Cc2ccc(NC(=O)c3[nH]ncc3Nc3ncnc4sc5c(c34)CCCC5)cc2)CC1 | -54.3% (active) | -32.1% (active) | -39.6% (active) | -86.8% (active) | -41.4% (active) | -5.01% (active) | -60.9% (active) | -83.8% (active) | -32.5% (active) | -61.7% (active) | 9.76% (active) | -20.7% (active) | -89% (active) | -52% (active) | -67.2% (active) | -96% (active) | -74.9% (active) | -64.3% (active)
N#Cc1c(C(F)(F)F)cc(Nc2ccc3nc(NCCN4CCCC4)oc3c2)n2c1nc1ccccc12 | 0.701% (active) | 44.6% | 65.7% | 137% | 64.2% | 89.9% | 79.6% | 91.6% | 100% | 86.5% | 66.9% | 72.3% | 90.8% | 37.4% | 38.9% | 17.9% | 68% | 73.9%
CC(N)C(Cc1ccc(Cl)cc1)c1ccc(Cl)cc1 (stereo unspecified) | -9.14% (active) | 25.3% | 71.5% | 77.9% | 71.7% | 81.9% | 77.8% | 87.2% | 71.6% | 87.5% | 54.8% | 77.6% | 56.5% | 57.3% | 91.1% | 35% | -6.15% (active) | 63%
COc1ccc(CCCc2c3[n+](cc4c(OC)c(OC)ccc24)CCc2cc4c(cc2-3)OCO4)cc1 | 37.6% | 20.5% | 48.1% | 86.6% | 54.5% | 77.5% | 53.9% | 30% | 97.2% | 93.7% | 15.6% | 41.8% | 39.7% | 68.9% | 93.7% | 59.2% | 74% | 30.8%
CO[C@H](C(=O)N[C@@H](CCCCNC(=O)OCc1ccccc1)C(=O)OC(C)(C)C)[C@@H]1Cc2cc3cc(OC4CC(OC5CC(O)C(O)C(C)O5)C(O)C(C)O4)c(C)c(O)c3c(O)c2C(=O)[C@H]1OC1CC(OC2CC(OC3CC(C)(O)C(O)C(C)O3)C(O)C(C)O2)C(O)C(C)O1 (stereo partly specified) | 7.17% (active) | -5.01% (active) | 12.9% | -77.9% (active) | 43.1% | -52.7% (active) | 22.2% | 24.8% | -16.4% (active) | 73.2% | 7.2% (active) | -79.7% (active) | -69.8% (active) | 3.71% (active) | 3.56% (active) | -63.9% (active) | -5.55% (active) | -62.7% (active)
C=C1C(=O)O[C@H]2[C@H]1CC/C(Cn1cc(-c3cc(C)c(C)cc3C)nn1)=C\CC[C@@]1(C)O[C@@H]21 | -5.15% (active) | -24.6% (active) | -55.9% (active) | -45.6% (active) | -94.3% (active) | 76.2% | -63.9% (active) | -95.2% (active) | 11.6% | 5.12% (active) | -46.8% (active) | -66.1% (active) | -56.3% (active) | -79.2% (active) | -62.3% (active) | -87.4% (active) | -91.7% (active) | 14.1%
Cc1[nH]n(C(N)=S)c(=O)c1N=Nc1ccc(S(=O)(=O)Nc2ccncn2)cc1 | 111% | 47.2% | 106% | 111% | 95.1% | 100% | 67.3% | 99% | 86.2% | 104% | 109% | 143% | 136% | 102% | 88.1% | 112% | 105% | 99.5%
CC(=O)CC1CCCC1c1ccc2ccccc2c1 (stereo unspecified) | 104% | 103% | 100% | 97.2% | 112% | 101% | 101% | 105% | 100% | 102% | 90% | 109% | 111% | 106% | 95.9% | 104% | 86.8% | 106%
Cc1ccccc1Nc1nc2nonc2nc1Nc1cccc(C)c1C | 66.8% | 24.4% | 54.3% | 98.9% | 30.3% | 56.6% | 74% | 35.8% | 72.6% | 56.5% | 16.2% | 51.7% | 55.7% | 77% | 43.3% | 43% | 67.5% | 53.8%
CCCCCCCC(=O)SCC/C=C/[C@@H]1CC(=O)NCc2cccc(n2)C2=N[C@@](C)(CS2)C(=O)N[C@@H](C(C)C)C(=O)N1 | 18.9% | 17.1% | 32.1% | 25.5% | 34.4% | 10.3% | 26% | 22% | 26.2% | 86.7% | -7.49% (active) | 41.4% | 19.6% | 69.3% | 28.3% | 2.91% (active) | 12.6% | 24.9%
